The source of these data is PubChem BioAssay.

The subject of experiment [1] is transactivating tegument protein VP16 (Human herpesvirus 1). Briefly: compounds suppressing VP16-driven luciferase signal – cell-based, luminescence, single concentration, counter-screen for SRC2 inhibitor project (AID 652007; in the data active means inhibition above about 36%). As to conditions: cell-based VP16 transactivation luciferase reporter, at 8.9 µM, active compounds read high. For orientation: The purpose of a counterscreen is to sort out artefacts and off-target activity.

Experiment [2] has as its target Nuclear receptor coactivator 2 (Homo sapiens) (UniProt Q15596). The experiment in a line: inhibition of GAL4-SRC2 driven luciferase expression – cell-based, luminescence, HEK293, triplicate, confirmation (AID 652008).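 Further: 0% = DMSO-treated cells and 100% = Gossypol at 36 µM.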 As to conditions: HEK293 GAL4-SRC2 luciferase reporter, at 8.9 µM, active compounds read high.

A number with no mark means an inactive call. Calls of active or inactive are those of the source.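 How the source made its calls, unless noted: active means mean inhibition above 46.5%, the solvent-only control mean plus 3 SD; inactive means the rest.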

Nuclear receptor coactivator 2 (Homo sapiens), sequence (Q15596 whole entry, looked up, the tested form may be a part): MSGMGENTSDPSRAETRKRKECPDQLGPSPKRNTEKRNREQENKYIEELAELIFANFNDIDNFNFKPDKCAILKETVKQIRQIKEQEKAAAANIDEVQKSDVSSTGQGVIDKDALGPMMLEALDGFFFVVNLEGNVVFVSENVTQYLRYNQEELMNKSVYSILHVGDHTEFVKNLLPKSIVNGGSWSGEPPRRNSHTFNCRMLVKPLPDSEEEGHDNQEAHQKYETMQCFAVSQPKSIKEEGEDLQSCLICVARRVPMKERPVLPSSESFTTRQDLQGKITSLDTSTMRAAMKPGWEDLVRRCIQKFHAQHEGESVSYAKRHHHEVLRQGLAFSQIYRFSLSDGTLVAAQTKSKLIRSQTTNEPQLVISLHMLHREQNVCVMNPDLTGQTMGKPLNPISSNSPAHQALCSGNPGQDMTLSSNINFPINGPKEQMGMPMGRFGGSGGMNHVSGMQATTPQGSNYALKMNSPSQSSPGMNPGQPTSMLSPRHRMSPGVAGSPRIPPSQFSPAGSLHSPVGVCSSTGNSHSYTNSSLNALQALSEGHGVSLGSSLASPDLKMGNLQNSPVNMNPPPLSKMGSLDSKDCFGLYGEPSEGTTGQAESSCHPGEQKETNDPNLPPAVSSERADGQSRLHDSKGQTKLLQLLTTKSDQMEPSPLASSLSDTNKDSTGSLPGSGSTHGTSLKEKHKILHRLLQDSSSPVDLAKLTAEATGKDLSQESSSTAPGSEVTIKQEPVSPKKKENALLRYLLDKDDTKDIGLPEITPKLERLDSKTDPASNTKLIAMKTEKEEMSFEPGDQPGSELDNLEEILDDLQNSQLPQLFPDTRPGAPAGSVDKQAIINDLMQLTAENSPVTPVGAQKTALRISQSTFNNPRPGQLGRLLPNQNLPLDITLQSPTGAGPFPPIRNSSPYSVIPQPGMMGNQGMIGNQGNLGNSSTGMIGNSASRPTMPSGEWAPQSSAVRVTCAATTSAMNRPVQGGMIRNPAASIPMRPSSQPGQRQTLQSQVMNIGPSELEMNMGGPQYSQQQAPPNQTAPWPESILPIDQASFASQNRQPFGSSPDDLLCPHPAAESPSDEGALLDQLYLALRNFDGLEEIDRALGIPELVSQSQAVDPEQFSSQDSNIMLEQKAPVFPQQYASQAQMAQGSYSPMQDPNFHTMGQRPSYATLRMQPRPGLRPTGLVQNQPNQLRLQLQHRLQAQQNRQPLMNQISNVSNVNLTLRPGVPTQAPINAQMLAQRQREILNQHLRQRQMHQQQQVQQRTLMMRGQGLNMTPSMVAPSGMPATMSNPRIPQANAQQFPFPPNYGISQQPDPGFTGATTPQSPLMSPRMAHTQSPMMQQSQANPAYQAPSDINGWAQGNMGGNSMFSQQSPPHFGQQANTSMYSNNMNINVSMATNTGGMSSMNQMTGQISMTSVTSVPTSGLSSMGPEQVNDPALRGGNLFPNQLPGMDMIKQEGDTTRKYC

Take `O=C(c1ccccc1)N1CCN(c2ncnc3sc4c(c23)CCC4)CC1`: the inhibition (usually the drop in the measured response relative to a control, in per cent) in experiment [1] is 19.7%; in experiment [2], 37.1%.
On to `CN(Cc1ccc(Cl)cc1)C(=O)CCl`, for which the inhibition in experiment [1] was 29.1%; in experiment [2] it was 25.3%.
In the case of `COc1ccc(-c2nnc(SCc3cccc(F)c3)n2-c2ccccc2)cc1`, the inhibition in experiment [1] is -12.4%; in experiment [2], -7.06%.
The matching figures for `CC(C)OC(=O)c1ccc(NCc2cc(O)ccc2O)cc1`: 51.7% (active) and 54.8% (active).
As for `CCOC(=O)c1c(NC(=O)c2cnn3c2NC(c2cccc(OC)c2)CC3C(F)(F)F)sc2c1CCCC2` (centres undefined), the inhibition in experiment [1] is 16.7%; in experiment [2], -21.9%.
Taken in the same sequence, the figures for `COc1cccc(C(=O)c2sc(NC(C)C)nc2N)c1` were 6.6% and 57.2% (active).
For the compound `COc1ccc(CN2C[C@H](Cc3ccccc3)[C@@H](CC(=O)Nc3ccccc3)C2=O)cc1`, the inhibition in experiment [1] was -10.9%; in experiment [2], 1.81%.
For the compound `Cc1nc(=O)c(-c2ccccc2)c(C)n1-c1ccccc1Cl`, the inhibition was -4.06% in experiment [1] and -36.8% in experiment [2].
In the case of `CCOc1ccc(CN(C)C(=O)CCl)cc1`, the inhibition in experiment [1] was 30.9%; in experiment [2], 35.6%.
With `COc1ccc2cc3cc(C(=O)Nc4ccc5c(c4)OCO5)oc3nc2c1`, the inhibition in experiment [1] is -29.9%; in experiment [2], -32%.
For `Fc1ccc(-c2nnc(NC3=NCCCCC3)o2)cc1`, the inhibition in experiment [1] was -10.8%; in experiment [2], 31.4%.
Consider `CCOC(=O)CSc1[nH]c2cc(OC)ccc2c1[N+](=O)[O-]`, for which the inhibition was -31.1% in experiment [1] and 3.3% in experiment [2].
Turning to `O=C(NCCCN1CCOCC1)c1ccc(CNS(=O)(=O)c2ccc(Br)cc2)cc1`, the inhibition in experiment [1] is -18.4%; in experiment [2], 19.1%.
The matching figures for `N#Cc1c(N)nc2c(c1N)CC(C(F)(F)F)O2` (centres undefined): -1.62% and 12%.
For the compound `CCc1ccc(C(=O)N2CCN(c3ccc(NC(=O)c4cccnc4)cc3)CC2)cc1`, the inhibition in experiment [1] was -14.2%; in experiment [2], -9.49%.
Taken in the same sequence, the figures for `COc1cc(CNS(=O)(=O)c2ccc3c(c2)CC(C)N3C(=O)C2CCC2)cc(OC)c1OC` (centres undefined) were 5.37% and 29.3%.
Regarding `CSCC[C@H](NC(=O)c1cc([N+](=O)[O-])ccc1Cl)c1nc2ccccc2[nH]1`, the figures for the inhibition in experiment [1] and in experiment [2] were -0.37% and 19%, respectively.
